Laboratory results: the supplement of paper PMC10646978
± gives the standard deviation.

How the values were obtained:
Conditions in all cases: modulator concentration 10 µM
[1] = test system: RAW-Dual (murine macrophage reporter line); assay: NF-kB reporter (SEAP) activity fold change vs agonist alone; higher = enhanced NF-kB activity
How it was run: (§1)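 In 384-well plates holding 50 000 RAW-Dual murine macrophage reporter cells per well, compound at 10 μM final was pre-incubated for 1 hour at 37 °C, after which a PRR agonist was added overnight. Supernatant SEAP read with QUANTI-Blue at 620 nm absorbance reported NF-κB, and Lucia luciferase read with QUANTI-Luc luminescence reported IRF. Fold change values come from dividing each reporter signal by the mean of agonist-only control wells on the same plate, averaged over replicate plates with propagated errors.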

[2] = test system: RAW-Dual (murine macrophage reporter line); assay: IRF reporter (Lucia luciferase) activity fold change vs agonist alone; higher = enhanced IRF activity
How it was run: as §1

[3] = test system: RAW-Dual (murine macrophage reporter line); assay: viability score (confluency relative to resting cells, overnight) (fraction); higher = more viable, active = viable (0.7 or more)
How it was run: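 RAW-Dual macrophages in 384-well plates were treated overnight with compound at 10 μM final. IncuCyte imaging recorded confluency, and IncuCyte software built two confluency masks across every imaged well. The viability score expresses confluency relative to resting cells and was judged against a cutoff, which a compound met only if both masks exceeded 70% of resting cells.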

[4] = agonist: CpG ODN 1826 0.5 ug/mL

Compound | NF-kB reporter [1, 4] | NF-kB reporter ([1]; agonist: LPS 0.1 ug/mL) | NF-kB reporter ([1]; agonist: MPLA […]) | IRF reporter ([2]; agonist: 3'3'-cGAMP 10 ug/mL) | IRF reporter ([2]; agonist: LPS 0.1 ug/mL) | IRF reporter ([2]; agonist: MPLA […]) | viability score [3]
Cl.Fc1ccc([C@@H]2CCNC[C@H]2COc2ccc3c(c2)OCO3)cc1 | 0.575 ± 0.05 | 1 ± 0.051 | 1.23 ± 0.069 | 1.11 ± 0.072 | 1.05 ± 0.055 | 1.04 ± 0.2 | 0.253 (inactive)
COCCCOc1ccnc(CS(=O)c2nc3ccccc3[nH]2)c1C (stereo not drawn) | 1.24 ± 0.3 | 1.07 ± 0.098 | 1.11 ± 0.11 | 0.839 ± 0.029 | 1.22 ± 0.13 | 1.28 ± 0.23 | 0.98 (active)
CCOC(=O)c1sc(NN=Cc2cccc(Cl)c2)nc1C | 1.04 ± 0.12 | 1.06 ± 0.059 | 0.89 ± 0.053 | 0.849 ± 0.039 | 1.57 ± 0.23 | 1.18 ± 0.18 | 1.01 (active)
Cc1cccc(NC(=O)Cc2c(C)nc(SCc3ccccc3F)[nH]c2=O)c1C | 0.996 ± 0.059 | 1.13 ± 0.088 | 1.03 ± 0.081 | 0.938 ± 0.043 | 0.97 ± 0.081 | 0.937 ± 0.21 | 0.997 (active)
CCC(=O)Nc1ccc(NC(=O)c2ccc([N+](=O)[O-])cc2)cc1 | 0.982 ± 0.086 | 1.05 ± 0.072 | 0.991 ± 0.14 | 0.978 ± 0.054 | 1.43 ± 0.12 | 1.12 ± 0.075 | 1.01 (active)
COc1ccc(Nc2nc(N3CCCC(C)C3)nc3[nH]ncc23)cc1 (stereo not drawn) | 0.608 ± 0.03 | 0.617 ± 0.051 | 0.768 ± 0.048 | 0.623 ± 0.045 | 0.905 ± 0.21 | 1.32 ± 0.46 | 0.264 (inactive)
O=C1NC(=O)C(=Cc2ccc(F)cc2)S1 | 0.667 ± 0.052 | 0.951 ± 0.062 | 0.91 ± 0.032 | 0.773 ± 0.16 | 1.02 ± 0.089 | 1.02 ± 0.16 | 0.988 (active)
CC#CCn1c(N2CCC[C@@H](N)C2)nc2c1c(=O)n(Cc1nc(C)c3ccccc3n1)c(=O)n2C | 1.05 ± 0.14 | 1.13 ± 0.22 | 1.02 ± 0.064 | 0.944 ± 0.035 | 1.34 ± 0.38 | 1.14 ± 0.16 | 1.01 (active)
CCOc1ccc2c(c1)C(c1ccccc1C(F)(F)F)CC(=O)N2 (stereo not drawn) | 1.02 ± 0.17 | 1.05 ± 0.091 | 1.03 ± 0.1 | 1.09 ± 0.046 | 1.43 ± 0.33 | 1.57 ± 0.23 | 0.995 (active)
Oc1c(Cl)cc(Cl)cc1Sc1cc(Cl)cc(Cl)c1O | 1.18 ± 0.11 | 0.917 ± 0.061 | 3.21 ± 0.07 | 0.564 ± 0.031 | 1.03 ± 0.16 | 1.1 ± 0.21 | 0.441 (inactive)
CN1CCN(C2=Nc3ccccc3Oc3ccc(Cl)cc32)CC1.O=C(O)CCC(=O)O | 0.411 ± 0.052 | 0.796 ± 0.081 | 1.07 ± 0.1 | 0.548 ± 0.12 | 0.722 ± 0.13 | 0.672 ± 0.15 | 0.92 (active)
CS(=O)(=O)N(CC(=O)NCCSCc1cccc(Cl)c1)c1cccc(Cl)c1 | 0.978 ± 0.16 | 0.986 ± 0.079 | 1.1 ± 0.15 | 1.02 ± 0.033 | 1.08 ± 0.11 | 1.24 ± 0.42 | 1 (active)
CC(Oc1ccc(Cl)cc1)C(=O)NCc1cccnc1 (stereo not drawn) | 1.2 ± 0.11 | 0.981 ± 0.12 | 0.989 ± 0.096 | 1.05 ± 0.026 | 1.31 ± 0.17 | 1.17 ± 0.12 | 1.01 (active)
COc1ccccc1-c1cc(-c2ccccc2)nc(SCC(N)=O)c1C#N | 1.06 ± 0.17 | 0.918 ± 0.12 | 0.928 ± 0.073 | 0.596 ± 0.02 | 1.2 ± 0.18 | 1.41 ± 0.2 | 1 (active)
CC1=C(C(=O)N2CCOCC2)C(c2cccs2)NC(=O)N1 (stereo not drawn) | 1.12 ± 0.18 | 0.973 ± 0.1 | 0.965 ± 0.076 | 0.933 ± 0.047 | 1.07 ± 0.11 | 1.17 ± 0.14 | 0.986 (active)
CCc1c(C)[nH]c2c1C(=O)C(CN1CCOCC1)CC2 (stereo not drawn) [Prestw-1035] | 1.2 ± 0.1 | 0.92 ± 0.07 | 0.934 ± 0.027 | 1.03 ± 0.04 | 0.925 ± 0.049 | 0.959 ± 0.11 | 1 (active)
CN(C)CC(c1ccc(O)cc1)C1(O)CCCCC1.O=C(O)CCC(=O)O (stereo not drawn) | 0.101 ± 0.0077 | 0.562 ± 0.045 | 0.531 ± 0.031 | 0.913 ± 0.075 | 1.29 ± 0.29 | 1.18 ± 0.36 | 0.633 (inactive)
O=C1OC(c2ccc3ccccc3c2)=NC1=Cc1ccc(Br)c([N+](=O)[O-])c1 | 0.963 ± 0.15 | 0.878 ± 0.08 | 0.896 ± 0.1 | 0.861 ± 0.04 | 1.16 ± 0.11 | 1.19 ± 0.24 | 0.998 (active)
CC1(C)CC(=O)C2=C(C1)OC(N)=C(C#N)C2C1CC=CCC1 (stereo not drawn) | 1.02 ± 0.061 | 1.08 ± 0.099 | 1.11 ± 0.068 | 1.23 ± 0.041 | 1.29 ± 0.18 | 1.14 ± 0.12 | 0.9 (active)
CC(C)c1c(C(=O)Nc2ccccc2)c(-c2ccccc2)c(-c2ccc(F)cc2)n1CC[C@@H](O)C[C@@H](O)CC(=O)O [Prestw-1232] | 1.63 ± 0.21 | 1.05 ± 0.11 | 1.16 ± 0.033 | 0.893 ± 0.036 | 0.928 ± 0.068 | 1.13 ± 0.12 | 0.995 (active)
Cc1cccc(CCC(=O)N2CCCC(Oc3ccnc(C)n3)C2)c1 (stereo not drawn) | 1.02 ± 0.09 | 1.14 ± 0.11 | 1.06 ± 0.15 | 0.731 ± 0.057 | 1.19 ± 0.085 | 1.16 ± 0.24 | 0.963 (active)
Cc1nccn1CC1CCc2c(c3ccccc3n2C)C1=O.Cl (stereo not drawn) | 0.82 ± 0.2 | 0.909 ± 0.28 | 0.84 ± 0.047 | 0.889 ± 0.051 | 1.19 ± 0.23 | 1.22 ± 0.33 | 0.638 (inactive)
CC(C)(O)c1ccccc1CC[C@@H](SCC1(CC(=O)O)CC1)c1cccc(/C=C/c2ccc3ccc(Cl)cc3n2)c1 [Prestw-1189] | 1.1 ± 0.084 | 0.765 ± 0.056 | 1.04 ± 0.098 | 1.05 ± 0.048 | 1.27 ± 0.16 | 1.41 ± 0.34 | 0.881 (active)
CN1CCC(OC(c2ccccc2)c2ccccc2)CC1.Cl | 0.827 ± 0.31 | 1.17 ± 0.061 | 1.22 ± 0.087 | 0.638 ± 0.025 | 0.967 ± 0.19 | 1.08 ± 0.1 | 0.992 (active)
